Laboratory results from PubChem BioAssay (NCI).
Where “and” joins values, the source holds several entries; their conditions need not be identical. Equal values may be shown once. This is part of a sample that, as a whole, favours compounds with a hit. Of some 83,000 tested, about 20% had one in any assay.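 Treatment: one concentration, 48 hours, 96-well format. Scoring: percent growth, with anything below 10 considered active.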 Values without a mark were called inactive. Calls of active or inactive are those of the source.

Each compound was assayed on HL-60(TB) leukemia (assay: NCI-60 one-dose screen, 48 h (100 = growth as untreated, 0 = no growth, -100 = all killed)). Details: 10 µM unless noted.
In the case of CN1C(=O)CNC(=O)[C@H](NC(=O)c2nc3ccccc3cc2O)CSSC[C@H]1C(=O)NCCCc1nc2ccccc2cc1O, the growth is reported as -44.3% (active).
For N#CC1c2ccccc2C=CN1C(=O)c1ccccc1 (centres undefined), the growth was 93.2% and 71.1%.
In the case of C/C=C\COc1cc(C)c(Cl)cc1Cl, the growth is reported as 105%.
NS(=O)(=O)c1ccc(CCN2C(=O)/C(=C\c3ccccc3)C=C2c2ccc(Cl)cc2)cc1 was tested, and the growth was 104%.
Cc1c(C(=O)NC(Cc2ccccc2)C(O)C(=O)NCc2ccc(F)cc2)[nH]c2ccccc2c1=O (centres undefined) showed a growth of 82%.
For COc1ccc(/C(=N/O)c2cc(F)c(F)c(OC)c2F)cc1O, the growth was -5.23% (active).
Compound CC(C)OC1OC(OC(C)C)C(OC(C)C)OC1OC(C)C (centres undefined) has a growth of 87.2%.
With COc1ccc(C2=C(c3cn(C)c4ccccc34)C(=O)OC2)cc1OC the growth was 7.26% (active).
Work on NC(N)=Nc1nc2ccccc2o1 yielded a growth of 124%.
In the case of Cc1nc(Nc2ncc(C(=O)Nc3c(C)cccc3Cl)s2)cc(N2CCN(CCO)CC2)n1, the growth is reported as 107% and 35.7%.
Cc1nc2ccccc2c(/C=C/c2ccc(Cl)cc2)c1C(=O)/C=C/c1ccc(F)cc1 was tested, and the growth was -7.94% (active).
COc1ccc(C2C=C(c3ccc(OC)c(OC)c3)N=C3SC=C(C)N32)c(Br)c1 (centres undefined) showed a growth of 101%.
Cc1ccc(C(=O)N2C/C(=C/c3ccccc3)C(=O)/C(=C/c3ccccc3)C2)cc1 showed a growth of 73.7%.
CC/C(=C(/c1ccc(Cl)cc1)c1ccc(OCCN2CCCC2)cc1)c1ccc(OC)cc1 showed a growth of 65.1%.
